Compound activity (PubChem)
In the library only some 10% were active in any assay of this set; here they are far more common.
G9a inh = inhibitors of human histone lysine methyltransferase G9a | Potency, µM (series often up to 102 µM), for inactives: at the top dose activity, negative = inhibition, usual class: inhibitors | 350,000 tested, 8.8% active | Q96KQ7 | AID 504332 | G9a H3K9 monomethylation, AlphaScreen, 2 h; note: potency is the fitted concentration of half-maximal effect; nearly all actives have a fitted effect of over 75% in size
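G9a (20 nM) was preincubated 15 min with compound, then reacted 2 h at room temperature with 500 nM biotin-H3K9 peptide and 20 µM SAM. Monomethyl-H3K9 detected by AlphaScreen using anti-H3K9me1 antibody.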
CCT modulator = modulators of cytosolic chaperonin (CCT/TRiC) activity. purified chaperonin ATPase assay, HTRF ADP detection, 30 min. AID 651819. activity change, % (test concentration not listed), hits read low. 360,000 tested, 0.3% active; in the data active = activity change below about -30%
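TRiC at 40 or 20 nM final (batch-dependent) in 30 mM Tris pH 7.4, 100 mM KCl, 5 mM MgCl2, 1 mM DTT, with compound at single 76 uM and 10 uM ATP, 30 min at 37 deg C. ADP detected by HTRF Transcreener, 665/615 ratio.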
Mm-Cpn inhibitor = inhibitors of Methanococcus maripaludis chaperonin TRiC (MmCpn). purified Mm-Cpn ATPase, ADP Transcreener TR-FRET. Potency, µM (highest dose often 76.9 µM), inactives show at the top dose activity, negative = inhibition, usual class: inhibitors. 330,000 tested, 0.031% active. AID 504842; note: potency is the fitted concentration of half-maximal effect; nearly all actives have a fitted effect of over 80% in size
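Eu-cryptate anti-ADP/ADP-d2 competition gives a ratio inversely related to ADP. Enzyme at 25 nM was pre-exposed to compound for 10 min, then given 10 uM ATP for 30 min, 37°C throughout.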
Sfp inh = blocks B. subtilis Sfp PPTase activity | Q9F4F7 | Biochemical Sfp PPTase activity, qHTS | Potency, µM, without a hit: largest response in the series, negative = inhibition, actives largely listed as inhibitors | 310,000 tested, 3.5% active;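 note: the enzyme is Sfp with the accession as filed and its product quenches rhodamine fluorescence; potency is the fitted concentration of half-maximal effect; 0% = enzyme reaction without inhibitor and -100% = no enzyme wells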
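Reaction rates are the 30-min fluorescence difference (ex 525, em 598 nm) in wells containing 15 nM Sfp, 5 uM rhodamine-CoA and 12.5 uM BHQ-2-YbbR at pH 7.6 with 10 mM MgCl2.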
VDR inh = blocks the human vitamin D receptor; VDR-SRC2-3 peptide fluorescence polarization, 2 h; Potency, µM, for the others: max response, negative = inhibition, most hits filed as inhibitors; 400,000 tested, 0.93% active; AID 504847; note: potency is the fitted concentration of half-maximal effect
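Reagent solutions, kept cold and dark, are dispensed first; compounds are then pinned in at 23 nl, plates briefly spun, and incubated 2 h at ambient temperature. Inhibition of VDR–SRC2-3 peptide binding is read by fluorescence polarization.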
PLK1 PBD inh = blocks phosphopeptide binding to human PLK1 polo-box domain | Plk1 PBD binding of FITC phosphopeptide, fluorescence polarization | Potency, µM, for the others: max response, negative = inhibition, usual class: inhibitors | 360,000 tested, 2.8% active | AID 720504; note: potency is the fitted concentration of half-maximal effect; series mostly up to about 57 µM; nearly all actives have a fitted effect of over 65% in size
Target sequence (P53350 whole entry, looked up, the tested form may be a part): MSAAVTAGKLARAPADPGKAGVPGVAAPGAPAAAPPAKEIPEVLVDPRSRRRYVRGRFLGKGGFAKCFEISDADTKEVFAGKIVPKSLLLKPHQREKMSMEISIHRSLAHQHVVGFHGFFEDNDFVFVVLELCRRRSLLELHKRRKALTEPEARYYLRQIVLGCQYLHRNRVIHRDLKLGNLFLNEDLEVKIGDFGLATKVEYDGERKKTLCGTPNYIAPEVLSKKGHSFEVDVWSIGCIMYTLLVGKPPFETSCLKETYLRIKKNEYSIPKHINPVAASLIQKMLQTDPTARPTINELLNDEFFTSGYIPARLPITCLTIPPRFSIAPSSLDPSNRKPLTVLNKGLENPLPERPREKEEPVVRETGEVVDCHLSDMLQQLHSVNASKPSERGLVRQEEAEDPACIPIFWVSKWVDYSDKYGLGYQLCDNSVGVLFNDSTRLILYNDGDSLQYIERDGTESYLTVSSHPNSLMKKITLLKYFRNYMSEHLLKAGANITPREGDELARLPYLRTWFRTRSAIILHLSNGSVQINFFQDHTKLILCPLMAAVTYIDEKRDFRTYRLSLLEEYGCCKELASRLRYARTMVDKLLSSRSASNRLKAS
The depositor's hits bear a star; ? = inconclusive; nt = not tested or not shown; ! = a repeat was not active; [ ] = dose if it differs, or a comment. Unless noted, calls come from the whole dose curve; as a rule, active = well fitted curve in the direction sought with a large enough effect; inconclusive = small, poorly fitted or top-dose-only effect, or another doubt; inactive = no such curve, though single readings can be large; an effect the other way counts as inactive or inconclusive. Unless noted, % is set by controls: 0 for no effect and ±100 for the full control effect.

SMILES	G9a inh	CCT modulator	Mm-Cpn inhibitor	Sfp inh	VDR inh	PLK1 PBD inh
COc1ccc(S(=O)(=O)N(C(=O)c2ccncc2)c2ccc(OC(=O)c3ccncc3)cc2)cc1	35µM*	-1	-3%	5%	12%	-22%
CC(=O)c1ccc(NS(=O)(=O)c2ccc(N)cc2)cc1	-5%	-3	-1%	12%	?	30µM*
COc1ccc(N2CCN(CC(O)COc3ccc(C(C)C)c(C)c3)CC2)cc1 (stereo not drawn)	6.3µM*	nt	nt	nt	-6%	nt
CC(C)C1Cc2c(C#N)c(N)n(C)c(=S)c2CO1 (stereo not drawn)	50µM*	1	2%	-5%	-2%	-7%
FC(F)(F)c1ccccc1Cc1c(-c2ccco2)nc2ccc(Br)cn12	nt	-1	nt	nt	nt	27µM*
CCOc1cccc(OCCOCCN(C)C)c1	11µM*	-2	0%	-7%	-12%	-11%
COc1cc(/C=N/n2c(C3CCCCC3)n[nH]c2=S)cc(OC)c1O	2µM*	-4	-3%	-7%	-12%	-26%
Cc1cccc(NC(=O)Cn2c(SCC(=O)NCc3ccccc3)nc3ccccc32)c1C	-18%[59 µM]	nt	nt	nt	-6%	nt
O=C(NCc1ccc(Cl)cc1)C(=O)NCC(c1ccc2c(c1)OCO2)N1CCOCC1 (stereo not drawn)	-1%[59 µM]	nt	nt	nt	0%	nt
CNCCCC1Sc2ccccc2Oc2ccccc21 (stereo not drawn)	7.9µM*	-1	2%	-14%	-9%	-9%
c1ccc(OCCn2c(-c3ccco3)nc3ccccc32)cc1	40µM*	1	1%	50µM*	-17%	?
COc1ccc(-c2nc(CS(=O)(=O)CC(=O)Nc3cccc(C(C)=O)c3)c(C)o2)cc1	20µM*	1	-10%	0%	2%	-15%
COc1cc(CNC2CCCCC2OC)cc(OC)c1OC (stereo not drawn)	11µM*	3	0%	-23%	3%	-7%
O=C(O)c1cnn2c1C(=O)N(Cc1cccs1)CC2	40µM*	-3	1%	8%	6%	-16%
O=c1c2cn[nH]c2[nH]c(=S)n1-c1ccccc1	8.9µM*	-2	-1%	14µM*	0%	-13%
O=[N+]([O-])c1ccccc1Nc1ccccc1	32µM*	-5	-1%	19%	13%	-2%
Cc1cc(NC(c2nnc(-c3ccccc3)o2)c2ccccc2F)ccc1Br (stereo not drawn)	18%[59 µM]	nt	nt	nt	10%	nt
OCCn1c(-c2ccc3c(c2)OCO3)csc1=Nc1ccccc1	-47%[12.7 µM]	-1	?	-12%	-19%	-17%
C/C(=N\NC(=O)c1cc(O)cc(O)c1)c1ccc(NC(=O)Cc2ccccc2)cc1	8.9µM*	-8	0%	4%	2%	?
CCNc1ncc2nc(-c3ccccc3)c(=O)n(C3CC3)c2n1	-3%[12.7 µM]	nt	nt	3%	?	nt
Oc1ccc2c(c1)oc1cc(O)ccc12	10%[12.7 µM]	-3	-5%	-1%	-1%	-4%
COc1cccc(OC(=O)CSc2nnc(-c3ccc4c(c3)OCO4)o2)c1	-32%[59 µM]	nt	nt	nt	10%	nt
Cc1nn(CC(O)COc2ccc3c(c2)CCC3)c(C)c1C (stereo not drawn)	16%[59 µM]	0	1%	24%	-12%	3.4µM*
CN(C)c1ccc(C(=C2C=CC(=[N+](C)C)C=C2)c2c(O)c(S(=O)(=O)[O-])cc3cc(S(=O)(=O)O)ccc23)cc1	?	nt	nt	?	88%	nt
O=C(c1ccccc1)C1C(c2ccccc2)C1[N+](=O)[O-] (stereo not drawn)	58%	-3	1%	15%	-6%	-5%
SMILES	G9a inh	CCT modulator	Mm-Cpn inhibitor	Sfp inh	VDR inh	PLK1 PBD inh
Cc1ccc2c(CC(=O)Nc3cccc(Cl)c3C)coc2c1	-17%[59 µM]	nt	nt	nt	20%	nt
Cc1ccc(NC(=O)COC(=O)C2CC2)cc1Cl	22%[12.7 µM]	0	3%	nt	-29%	4%
CC(=O)Nc1ccc(-c2csc(NC(C)c3ccccc3)n2)cc1 (stereo not drawn)	?	1	-6%	50µM*	-16%	-8%
Cc1ccccc1OCC(=O)OCC(=O)NCC1CCCO1 (stereo not drawn)	15%	-1	-14%	3%	4%	3%
O=C(/C=C/c1ccccc1Cl)NC1CCS(=O)(=O)C1 (stereo not drawn)	6%	-3	3%	5%	?	3.8µM*
CN(CCOc1ccc(Br)cc1)CC(O)c1ccccc1 (stereo not drawn)	13µM*	-1	1%	?	-7%	-2%
Cc1cc(C)c2c(=O)cc(C(=O)NCc3ccc(S(N)(=O)=O)cc3)oc2c1	23%[59 µM]	nt	nt	nt	4%	nt
Cc1ccsc1/C=C(\C#N)C(=O)NCc1ccco1	-11%[59 µM]	0	2%	8%	-8%	0%
C=CCNC(=O)CSc1nc2cc(C(=O)OCC)ccc2n1CC	8%	-1	-2%	-7%	17%	-3%
CCn1c(CSc2nccn2C)nc2cc(C(=O)O)ccc21	-38%[12.7 µM]	3	2%	56µM*	?	-18%
Cc1c(C(=O)N2CCN(C3CCS(=O)(=O)C3)CC2)oc2ccc(Cl)cc12 (stereo not drawn)	-31%	0	0%	nt	-5%	-6%
CCN(CC)S(=O)(=O)c1ccc2c(c1)c(=O)c(C(=O)N1CCN(c3cccc(C)c3)C(C)C1)cn2C (stereo not drawn)	-2%[59 µM]	nt	nt	nt	-23%	nt
C=C1CCC(O)C/C1=C/C=C1\CCC[C@@]2(C)C(C(C)/C=C/C(C)C(C)C)CC[C@@H]12 (stereo partly drawn)	-27%[2.33 µM]	nt	nt	19%	-17%	nt
COc1ccc(N(CC(C)C)S(=O)(=O)c2nnc(NC(=O)c3cccs3)s2)cc1	2%[59 µM]	nt	nt	nt	6%	nt
COc1ccccc1C(=O)Nc1nnc(SCC(=O)NCC2CCCO2)s1 (stereo not drawn)	nt	0	-3%	11%	2%	-3%
COc1cc2c(=O)n(Cc3ccccc3Cl)c(=O)n(CC(=O)Nc3ccccc3)c2cc1OC	-24%[59 µM]	nt	nt	nt	-4%	nt
N#CC1=C(S)N(c2ccc(F)cc2)C(c2ccco2)NC1=O (stereo not drawn)	8.9µM*	0	-2%	22µM*	?	?
Cc1sc2nc3ccc(NCc4ccco4)nn3c(=O)c2c1C	18µM*	-2	-6%	32µM*	4%	-19%
